# Assay results from PubChem BioAssay.
# Activity calls are given as the source filed them.
# Tests used:
# [1] = system: Plasmodium falciparum Sir2 (PF13_0152, Sir2A); assay: Plasmodium falciparum Sir2A binding compounds – biochemical, small-molecule microarray, 635 nm fluorescence, primary screen (AID 1098); conditions: fluorescence 635 nm, higher = more signal;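 note: score merges spot fluorescence intensity with its signal-to-noise ratio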
# [2] = probe aDKK1 binding to arrayed compounds – biochemical, biotinylated probe, 635/667 nm fluorescence, primary screen (AID 1099); conditions: small-molecule microarray, higher = more signal;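 note: score merges 667nm spot fluorescence with signal to noise across triplicate slides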
# [3] = probe aCHRDL2 binding to arrayed compounds – biochemical, biotinylated probe, 635/667 nm fluorescence, primary screen (AID 1100); conditions: small-molecule microarray, higher = more signal
# [4] = change in splice reporter luminescence, either direction, cell-based, HEK293, spliceosome inhibition project, primary screen (AID 1101); conditions: HEK293 splicing luciferase reporter, 24 h, higher = more signal, called active from +8 up or from −8 down;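 note: HEK293 cells carrying a splicing-competent luciferase reporter gene; test concentration not given here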
# [5] = target: Fibroblast growth factor 10 (Homo sapiens) (UniProt O15520); assay: compounds binding fibroblast growth factor 10 – biochemical, small-molecule microarray, 635 nm fluorescence, primary screen (AID 1102); conditions: FGF10 binding, fluorescence 635 nm, higher = more signal
# Fibroblast growth factor 10 (Homo sapiens), sequence (O15520 whole entry, looked up): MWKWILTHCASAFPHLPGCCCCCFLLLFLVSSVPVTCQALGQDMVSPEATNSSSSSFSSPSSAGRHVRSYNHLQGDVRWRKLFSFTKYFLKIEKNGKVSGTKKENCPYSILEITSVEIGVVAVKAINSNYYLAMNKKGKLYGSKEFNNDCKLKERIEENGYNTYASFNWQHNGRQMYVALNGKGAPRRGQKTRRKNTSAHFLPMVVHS
# [6] = system: glycogen synthase kinase-3 (GSK3A per assay name; protocol says GSK3B); assay: compounds binding glycogen synthase kinase-3 – biochemical, small-molecule microarray, 635 nm fluorescence, GSK3A, primary screen (AID 1103); conditions: fluorescence 635 nm, higher = more signal; note: the record names both GSK3A and GSK3B
# [7] = target: Epidermal growth factor receptor (Homo sapiens) (UniProt P00533); assay: compounds binding epidermal growth factor receptor – biochemical, small-molecule microarray, 635 nm fluorescence, primary screen (AID 1104); conditions: EGFR binding, higher = more signal;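 note: score merges 667 nm emission intensity with spot signal to noise over triplicate slides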
# Epidermal growth factor receptor (Homo sapiens), sequence (P00533 whole entry, looked up): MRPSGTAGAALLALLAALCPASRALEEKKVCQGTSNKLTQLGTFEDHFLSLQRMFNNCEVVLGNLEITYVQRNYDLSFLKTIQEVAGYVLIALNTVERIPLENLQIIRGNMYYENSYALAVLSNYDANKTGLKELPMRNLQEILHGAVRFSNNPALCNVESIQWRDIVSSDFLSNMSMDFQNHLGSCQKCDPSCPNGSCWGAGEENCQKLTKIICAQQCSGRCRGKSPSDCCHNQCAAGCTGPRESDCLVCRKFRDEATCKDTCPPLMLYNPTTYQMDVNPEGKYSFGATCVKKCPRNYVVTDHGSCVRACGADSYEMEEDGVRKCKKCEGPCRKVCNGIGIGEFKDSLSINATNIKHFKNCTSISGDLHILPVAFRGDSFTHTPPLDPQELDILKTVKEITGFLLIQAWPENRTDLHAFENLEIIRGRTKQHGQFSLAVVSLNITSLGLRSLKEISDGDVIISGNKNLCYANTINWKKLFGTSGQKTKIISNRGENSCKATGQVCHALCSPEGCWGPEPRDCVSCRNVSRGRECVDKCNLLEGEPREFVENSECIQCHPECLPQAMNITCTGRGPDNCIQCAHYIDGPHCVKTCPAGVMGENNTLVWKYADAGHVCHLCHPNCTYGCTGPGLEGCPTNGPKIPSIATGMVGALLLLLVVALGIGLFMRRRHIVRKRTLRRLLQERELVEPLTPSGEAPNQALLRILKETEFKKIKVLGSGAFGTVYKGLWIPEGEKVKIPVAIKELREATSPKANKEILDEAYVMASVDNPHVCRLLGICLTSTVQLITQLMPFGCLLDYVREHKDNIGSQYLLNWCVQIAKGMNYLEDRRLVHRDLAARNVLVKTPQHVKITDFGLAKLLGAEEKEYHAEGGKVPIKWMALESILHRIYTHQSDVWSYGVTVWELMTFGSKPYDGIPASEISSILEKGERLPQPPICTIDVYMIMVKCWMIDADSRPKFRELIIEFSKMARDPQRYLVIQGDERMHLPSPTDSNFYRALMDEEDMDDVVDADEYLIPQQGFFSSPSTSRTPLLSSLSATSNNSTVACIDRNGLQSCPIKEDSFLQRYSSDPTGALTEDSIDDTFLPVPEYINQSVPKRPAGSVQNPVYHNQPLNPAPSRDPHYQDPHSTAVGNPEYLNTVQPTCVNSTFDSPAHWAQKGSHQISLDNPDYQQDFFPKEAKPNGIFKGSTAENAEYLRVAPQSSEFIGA
# [8] = target: Follistatin-related protein 3 (Homo sapiens) (UniProt O95633); assay: compounds binding follistatin-related protein 3 – biochemical, small-molecule microarray, 635 nm fluorescence, primary screen (AID 1105); conditions: FSTL3 binding, higher = more signal;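 note: score merges emission near 667 nm and signal to noise per printed spot across three slides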
# Follistatin-related protein 3 (Homo sapiens), sequence (O95633 whole entry, looked up): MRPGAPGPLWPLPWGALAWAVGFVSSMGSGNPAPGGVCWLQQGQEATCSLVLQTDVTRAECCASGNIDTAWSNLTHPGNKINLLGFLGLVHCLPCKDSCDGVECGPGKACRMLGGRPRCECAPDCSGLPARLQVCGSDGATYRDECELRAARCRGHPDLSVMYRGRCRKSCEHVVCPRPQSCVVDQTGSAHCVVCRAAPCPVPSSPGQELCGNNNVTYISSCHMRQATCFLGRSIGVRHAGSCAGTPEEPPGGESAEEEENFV
# [9] = target: Dickkopf-related protein 1 (Homo sapiens) (UniProt O94907); assay: small molecules binding DKK1 protein – biochemical, small-molecule microarray, 635 nm fluorescence scan, primary screen (AID 1106); conditions: higher = more signal;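 note: score merges emission near 667 nm with signal to noise over three replicate slides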
# Dickkopf-related protein 1 (Homo sapiens), sequence (O94907 whole entry, looked up): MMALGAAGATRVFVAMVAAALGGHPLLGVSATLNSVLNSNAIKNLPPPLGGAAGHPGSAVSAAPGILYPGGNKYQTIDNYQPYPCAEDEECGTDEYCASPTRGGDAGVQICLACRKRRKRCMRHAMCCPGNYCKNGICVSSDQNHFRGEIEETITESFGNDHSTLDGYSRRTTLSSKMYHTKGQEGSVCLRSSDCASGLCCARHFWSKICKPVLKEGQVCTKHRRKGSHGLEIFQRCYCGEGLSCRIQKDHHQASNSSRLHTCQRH
# [10] = system: Inhibin beta A chain (activin A); assay: small molecules binding activin A – biochemical, small-molecule microarray, 635 nm fluorescence scan, primary screen (AID 1107); conditions: INHBA, higher = more signal;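 note: mouse activin A protein probed at 4.33 µg/mL on printed slides; score merges bound-protein fluorescence near 667 nm with spot signal-to-noise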
# [11] = system: Human papillomavirus type 1a protein E7 (residues 44-93); assay: small molecules binding HPV E7 44-93 – biochemical, small-molecule microarray, residues 44-93, 635 nm fluorescence, primary screen (AID 1108); conditions: fluorescence 635 nm, higher = more signal;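 note: E7 fragment applied at 1 µg/mL in TBST for 1 h at 4 C; score combines spot fluorescence with its signal to noise ratio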
# [12] = hepatitis C replication reporter changes, two-sided – Huh7 cells, luciferase reporter, HCV replication inhibitor project, primary screen (AID 1109); conditions: Huh7 HCV replicon luciferase reporter, 48 h; higher = more signal;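 note: huh7 hepatoma cells harbouring a luciferase neomycin HCV replicon reporter; luciferase luminescence as measure of HCV replicon replication; test concentration not given here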
# [13] = target: Left-right determination factor 2 (Homo sapiens) (UniProt O00292); assay: small molecules binding LEFTY2 protein – biochemical, small-molecule microarray, 635 nm fluorescence scan, primary screen (AID 1110); conditions: higher = more signal
# Left-right determination factor 2 (Homo sapiens), sequence (O00292 whole entry, looked up): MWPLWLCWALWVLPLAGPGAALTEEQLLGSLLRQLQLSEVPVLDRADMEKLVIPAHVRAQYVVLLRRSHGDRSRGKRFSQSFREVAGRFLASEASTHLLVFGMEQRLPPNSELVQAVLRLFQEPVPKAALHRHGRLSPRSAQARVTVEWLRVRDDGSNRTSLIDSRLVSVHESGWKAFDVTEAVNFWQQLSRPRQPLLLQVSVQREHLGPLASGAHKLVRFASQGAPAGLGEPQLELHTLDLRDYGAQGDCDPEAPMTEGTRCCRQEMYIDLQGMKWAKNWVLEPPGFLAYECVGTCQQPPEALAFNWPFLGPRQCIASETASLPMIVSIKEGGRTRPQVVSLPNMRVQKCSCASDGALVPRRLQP
# [14] = target: Calmodulin-1 (Homo sapiens) (UniProt P0DP23); assay: small molecules binding calmodulin-1 with EGTA – biochemical, small-molecule microarray, Cy5-labelled CALM1, profiling panel (AID 1111); conditions: Cy5-CALM1 binding fluorescence, higher = more signal;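 note: labelled calmodulin applied in Tris saline Tween buffer holding calcium plus EGTA and DTT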
# [15] = target: Calmodulin-1 (Homo sapiens) (UniProt P0DP23); assay: small molecules binding Ca-loaded calmodulin-1 – biochemical, small-molecule microarray, Cy5-labelled CALM1, plus calcium, artefact control for SMM control-protein annotation, profiling panel (AID 1112); conditions: Cy5-CALM1 binding fluorescence, higher = more signal;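 note: score merges spot fluorescence with signal to noise from triplicate slides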
# [16] = probe aWnt5a binding to arrayed compounds – biochemical, biotinylated probe, 635/667 nm fluorescence, primary screen (AID 1113); conditions: small-molecule microarray, higher = more signal;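 note: score merges 667 nm fluorescence intensity with signal-to-noise per printed feature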
# [17] = probe aShh binding to arrayed compounds – biochemical, biotinylated probe, 635/667 nm fluorescence, primary screen (AID 1114); conditions: small-molecule microarray, higher = more signal;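 note: probe is biotin-labelled aShh protein from a stem cell growth factor screen; measures binding of labelled protein to compounds printed on the slide; score merges feature fluorescence at 667 nm with signal-to-noise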
# [18] = probe aNog binding to arrayed compounds – biochemical, biotinylated probe, 635/667 nm fluorescence, primary screen (AID 1115); conditions: small-molecule microarray, higher = more signal;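 note: probe is biotinylated aNog protein used at 0.15 µg/mL for 1 h at 4 C; z-score combines 667 nm fluorescence of each spot with its signal to noise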
# [19] = target: Torsin-1A-interacting protein 1 (Homo sapiens) (UniProt Q5JTV8); assay: compound microarray binding of lysate hLAP1 – cell lysate, small-molecule microarray, COS7 lysate, 635/667 nm fluorescence, primary screen (AID 1116); conditions: 635 nm fluorescence, higher = more signal
# Torsin-1A-interacting protein 1 (Homo sapiens), sequence (Q5JTV8 whole entry, looked up): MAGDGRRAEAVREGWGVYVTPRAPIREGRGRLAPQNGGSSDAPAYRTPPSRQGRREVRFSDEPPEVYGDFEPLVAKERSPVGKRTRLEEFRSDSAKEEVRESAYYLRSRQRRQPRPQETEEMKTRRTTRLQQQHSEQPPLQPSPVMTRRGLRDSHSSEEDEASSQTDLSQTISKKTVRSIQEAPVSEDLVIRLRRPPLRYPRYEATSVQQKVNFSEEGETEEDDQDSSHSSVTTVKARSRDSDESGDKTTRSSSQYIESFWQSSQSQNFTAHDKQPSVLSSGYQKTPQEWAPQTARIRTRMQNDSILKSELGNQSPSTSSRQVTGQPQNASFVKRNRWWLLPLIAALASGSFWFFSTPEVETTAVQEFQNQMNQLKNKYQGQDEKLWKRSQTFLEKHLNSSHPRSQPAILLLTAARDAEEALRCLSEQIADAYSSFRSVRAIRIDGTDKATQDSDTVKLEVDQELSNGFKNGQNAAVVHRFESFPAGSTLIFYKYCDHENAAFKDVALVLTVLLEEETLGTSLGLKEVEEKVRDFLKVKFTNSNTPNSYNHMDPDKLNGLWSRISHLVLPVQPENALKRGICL
# [20] = target: Alpha-bungarotoxin (Bungarus multicinctus) (UniProt P60615); assay: compounds binding labelled alpha-BTX control protein – biochemical, small-molecule microarray, Alexa647 label, 635/667 nm fluorescence, artefact control for SMM control protein annotation, profiling panel (AID 1117); conditions: alpha-BTX-A647 binding fluorescence, higher = more signal
# Alpha-bungarotoxin (Bungarus multicinctus), sequence (P60615 whole entry, looked up): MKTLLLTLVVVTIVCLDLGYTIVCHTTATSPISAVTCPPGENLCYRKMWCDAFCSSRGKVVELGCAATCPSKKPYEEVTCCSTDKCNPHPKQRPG
smiles,measurement,setting,value
CN(C)C(=O)[C@]1(CCC(=O)OC(C)(C)C)N=C(c2ccc(OCCCO)cc2)O[C@@H]1c1ccccc1,composite z-score,[1],0.11
same,composite z-score,[2],0.937
same,composite z-score,[3],1.01
same,z-score,[4],-0.403 (inactive)
same,composite z-score,[5],0.617
same,composite z-score,[6],1.11
same,composite z-score,[7],-0.0133
same,composite z-score,[8],0.011
same,composite z-score,[9],-0.136
same,composite z-score,[10],0.12
same,composite z-score,[11],1.17
same,z-score,[12],0.381
same,composite z-score,[13],0.119
same,composite z-score,[14],0.989
same,composite z-score,[15],0.744
same,composite z-score,[16],0.14
same,composite z-score,[17],0.0793
same,composite z-score,[18],0.289
same,composite z-score,[19],2.76
same,composite z-score,[20],0.654
C=CCN1C(=O)[C@@]2(O[C@@H](CCO)[C@H]([Si](C)(C)c3ccc(OC)cc3)[C@H]2C)c2cc(N3C(=O)c4ccccc4Oc4ccccc43)ccc21,composite z-score,[1],1.07
same,composite z-score,[2],-0.0987
same,composite z-score,[3],0.0272
same,z-score,[4],-3.3 (inactive)
same,composite z-score,[5],0.916
same,composite z-score,[6],-0.229
same,composite z-score,[7],-0.262
same,composite z-score,[8],-0.0233
same,composite z-score,[9],0.0911
same,composite z-score,[10],0.0761
same,composite z-score,[11],-0.719
same,z-score,[12],-5.16
same,composite z-score,[13],0.163
same,composite z-score,[14],1.4
same,composite z-score,[15],0.927
same,composite z-score,[16],0.0181
same,composite z-score,[17],-0.186
same,composite z-score,[18],0.0061
same,composite z-score,[19],0.669
same,composite z-score,[20],0.328
O=C1NC(=O)C2C1C=CC(C(O)c1ccc(Br)cc1)N2Nc1ccccn1 (stereo not given),composite z-score,[1],0.246
same,composite z-score,[2],0.71
same,composite z-score,[3],0.662
same,z-score,[4],-0.141 (inactive)
same,composite z-score,[5],0.557
same,composite z-score,[6],0.389
same,composite z-score,[7],0.12
same,composite z-score,[8],0.28
same,composite z-score,[9],1.27
same,composite z-score,[10],1.37
same,composite z-score,[11],-0.444
same,z-score,[12],0.233
same,composite z-score,[13],0.727
same,composite z-score,[14],-0.156
same,composite z-score,[15],-0.435
same,composite z-score,[16],0.149
same,composite z-score,[17],0.254
same,composite z-score,[18],0.356
same,composite z-score,[19],0.531
same,composite z-score,[20],0.22
NC(=O)NCC#Cc1ccc2c(c1)[C@]1(C(=O)N2)[C@H](c2ccc(O)cc2)N2[C@H](c3ccccc3)[C@H](c3ccccc3)OC(=O)[C@H]2[C@@H]1C(=O)Nc1nc2ccccc2s1,composite z-score,[1],0.836
same,composite z-score,[2],0.645
same,composite z-score,[3],0.985
same,z-score,[4],1.11 (inactive)
same,composite z-score,[5],1.25
same,composite z-score,[6],0.0394
same,composite z-score,[7],0.581
same,composite z-score,[8],1.05
same,composite z-score,[9],0.666
same,composite z-score,[10],1.17
same,composite z-score,[11],0.89
same,z-score,[12],-1.27
same,composite z-score,[13],0.413
same,composite z-score,[14],0.563
same,composite z-score,[15],0.229
same,composite z-score,[16],0.168
same,composite z-score,[17],0.246
same,composite z-score,[18],0.563
same,composite z-score,[19],0.633
same,composite z-score,[20],1.23
COc1ccc([Si](C)(C)[C@H]2[C@H](CCO)O[C@@]3(C(=O)N(Cc4cccc(N5CCCCC5=O)c4)c4ccccc43)[C@@H]2C)cc1,composite z-score,[1],1.08
same,composite z-score,[2],0.176
same,composite z-score,[3],0.0883
same,z-score,[4],-2.37 (inactive)
same,composite z-score,[5],0.748
same,composite z-score,[6],0.845
same,composite z-score,[7],0.525
same,composite z-score,[8],1.16
same,composite z-score,[9],0.82
same,composite z-score,[10],0.861
same,composite z-score,[11],1.25
same,z-score,[12],-5.07
same,composite z-score,[13],1
same,composite z-score,[14],0.557
same,composite z-score,[15],0.388
same,composite z-score,[16],-0.0919
same,composite z-score,[17],0.149
same,composite z-score,[18],0.304
same,composite z-score,[19],0.753
same,composite z-score,[20],1.22
COc1ccc(NC(=O)O[C@H]2[C@H](OC(=O)Nc3ccc4c(c3)OCO4)[C@@H](OC(=O)Nc3ccc4c(c3)OCO4)[C@@H](OC)O[C@@H]2CO)cc1,composite z-score,[1],1.61
same,composite z-score,[2],0.0898
same,composite z-score,[3],0.0398
same,z-score,[4],1.27 (inactive)
same,composite z-score,[5],1.11
same,composite z-score,[6],1.29
same,composite z-score,[7],0.0699
same,composite z-score,[8],0.516
same,composite z-score,[9],0.0542
same,composite z-score,[10],0.774
same,composite z-score,[11],1.38
same,z-score,[12],-0.802
same,composite z-score,[13],0.0093
same,composite z-score,[14],1.88
same,composite z-score,[15],-0.56
same,composite z-score,[16],-0.0478
same,composite z-score,[17],0.365
same,composite z-score,[18],0.966
same,composite z-score,[19],1.29
same,composite z-score,[20],0.663
